This is a sample that favours compounds with a hit; in the whole collection about 7.5% have one here.
NPC1 promoter act – qHTS Assay for NPC1 Promoter Activators | Huh7 NPC1 promoter luciferase reporter, 24 h | 2.4% of 320,000 active | Potency, µM (series often up to 9.22 µM), for the others: at the top dose activation, usual class: activators; also: % of control where 0% means no effect; nearly all actives have a fitted effect of over 60% in size
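Luminescence read-out of NPC1 promoter-driven luciferase in stably transfected Huh7 cells; compounds delivered in DMSO and left 24 h at 37C, 5% CO2, qHTS titration format.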
KinaseGlo FLuc – Counterscreen for Luciferase (Kinase-Glo TM) Inhibition | Luciferin 4-monooxygenase (Photuris pensylvanica), Q27757 | Potency, µM (titrated, usually from 38.3 µM), inactives show top-dose activity change, negative = inhibition, hits mostly inhibitors | Kinase-Glo luciferase, ATP luminescence, 8 min | 0.28% of 200,000 active | AID 1379, 2008; also: % is scaled to controls: 0 for no effect and ±100 for the full control effect; nearly all actives have a fitted effect of over 60% in size
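Substrate mix (final 50 mM imidazole pH 7.2, 50 mM KCl, 7 mM MgCl2, 10 uM ATP, 0.01% Tween 20, 0.05% BSA) plus pin-tool compound, then Kinase-Glo detection mix; 8 min ambient, luminescence read.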
FLuc counter – qHTS profiling assay for firefly luciferase inhibitor/activator using purifed enzyme and Km concentrations of substrates (counterscreen for miR-21 project). Luciferin 4-monooxygenase (Photinus pyralis), P08659. purified FLuc, Km substrates, luminescence inhibition. Potency, µM (top dose mostly 57.5 µM), for inactives: at the highest dose activity change, negative = inhibition, hits mostly inhibitors. 6.9% of 360,000 active;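 also: plate controls were vehicle for no effect and reference inhibitor for full effect; nearly all actives have a fitted effect of over 55% in size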
Target sequence (P08659 whole entry, looked up): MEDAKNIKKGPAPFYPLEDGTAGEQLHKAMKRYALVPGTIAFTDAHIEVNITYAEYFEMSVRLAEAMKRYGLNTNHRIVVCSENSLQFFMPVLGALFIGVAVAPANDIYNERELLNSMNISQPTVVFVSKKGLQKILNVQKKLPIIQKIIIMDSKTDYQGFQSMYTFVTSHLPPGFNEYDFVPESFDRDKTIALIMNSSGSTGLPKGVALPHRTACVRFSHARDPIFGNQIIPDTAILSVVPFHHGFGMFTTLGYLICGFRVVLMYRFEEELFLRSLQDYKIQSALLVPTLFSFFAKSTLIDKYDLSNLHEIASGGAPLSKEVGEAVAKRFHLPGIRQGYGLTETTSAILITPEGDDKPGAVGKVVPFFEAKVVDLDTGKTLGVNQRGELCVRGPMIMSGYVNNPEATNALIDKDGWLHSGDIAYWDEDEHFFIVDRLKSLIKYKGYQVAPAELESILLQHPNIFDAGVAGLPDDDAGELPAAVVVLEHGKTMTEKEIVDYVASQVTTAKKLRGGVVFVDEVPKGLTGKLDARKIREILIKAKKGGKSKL
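Purified P. pyralis luciferase, 10 nM final, with Km-level 10 uM D-luciferin and 10 uM ATP in 50 mM Tris acetate pH 7.5, 10 mM Mg acetate, 0.01% Tween-20, 0.05% BSA; 6-point qHTS titration about 60 µM downward; luminescence read.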
ELG1 genotox – qHTS screen for small molecules that induce genotoxicity in human embryonic kidney (HEK293T) cells expressing luciferase-tagged ELG1; 1.3% of 330,000 active; Potency, µM (series often up to 46 µM), without a hit: at the highest dose activity change, positive = activation, hits mostly activators; AID 504466, 2011; HEK293T ELG1-luciferase reporter, luminescence, 16 h; also: % of control where 0% means no effect; nearly all actives have a fitted effect of over 60% in size
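16 hr compound incubation (37 °C, 5% CO2) of HEK293T cells carrying luciferase-tagged ELG1; luciferase then measured by ONE-Glo luminescence after 30 min at RT.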
SMN2 splice enh – qHTS Assay for Enhancers of SMN2 Splice Variant Expression. 2.8% of 210,000 active. Potency, µM (top dose mostly 46.1 µM), for the others: top-dose activity change, positive = activation, actives largely listed as activators. HEK293 SMN2-luciferase splicing reporter, luminescence, 30-36 h. AID 1458, 2008; also: % of control where 0% means no effect; nearly all actives have a fitted effect of over 55% in size
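HEK293 cells carry an SMN2 […]–luciferase reporter in which exon 7 inclusion puts luciferase in frame. Cells were plated 10-12 h before compound addition, then incubated 30-36 h at 37C. ONE-Glo luminescence was read; sodium butyrate at 4.5 mM final served as control.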
Rab9 prom act – qHTS Assay for Rab9 Promoter Activators | Huh7 Rab9 promoter-luciferase reporter, luminescence, 24 h | 2.8% of 320,000 active | Potency, µM (titrated, usually from 9.22 µM), inactives show top-dose activation, negative = inhibition, hits mostly activators | AID 485297, 2010; also: % of control where 0% means no effect; nearly all actives have a fitted effect of over 60% in size
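Huh7 reporter line, Rab9 promoter upstream of luciferase. Compound exposure 24 h at 37 °C in reduced-serum medium with 10% FBS. Read-out: luminescence.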
* = called active by the depositor; u = inconclusive; x = not tested or not shown; ! = a repeat was not active; [ ] = another dose, or the depositor's remark. Calls follow the shape of the dose curve; as a rule, active = well fitted curve in the direction sought with a large enough effect; inconclusive = small, poorly fitted or top-dose-only effect, or another doubt; inactive = no such curve, though single readings can be large; an effect the other way counts as inactive or inconclusive. Potency is read from the fitted curve at half-maximal effect.

SMILES	NPC1 promoter act	KinaseGlo FLuc	FLuc counter	ELG1 genotox	SMN2 splice enh	Rab9 prom act
CC(C)c1ccc(NC(=S)NNC(=O)c2cccnc2)cc1	-3.3%	2.4%	10.7µM*	8.9%	-16.2%	14.5%
Cc1ccc(/C=N/NC(=O)c2ccc(C(=O)N/N=C/c3ccc(C)s3)o2)s1	6.5%	-3.0%	u	9.8%	0.8%	-1.3%
Cc1ccc(S(=O)(=O)N/N=C\c2ccc3c(c2)OCO3)cc1	-4.6%	0.7%	15.1µM*	2.1%	8.7%	4.8%
Cc1ccccc1-c1nc(-c2cccnc2)no1	u	9.5%	10.7µM*	u	u	u
CNC(=O)c1c(NC(=O)c2ccc3ncsc3c2)sc(C)c1C	-1.3%	x	u	24.3%	x	1.2%
COc1ccc(Cn2c(SCC(=O)N3CCN(c4ccc(F)cc4)CC3)nc3ccccc32)cc1	x	x	1.2%	x	-9.3%	x
CCc1ccc(-n2nc(C)c3c(C)cc(=O)n(CC(=O)Nc4ccccc4C(=O)OC)c32)cc1	x	x	-1.1%	x	x	x
O=C(Nc1ccc(CN2CCOCC2)cc1)c1ccc(Br)o1	3.16µM*	x	19µM*	u	x	u
Cc1ccc(C(=O)CC(=O)c2ccccc2)cc1	2.51µM*	x	9.53µM*	24.8%	x	2.24µM*
N#CC(C(N)=O)=C1CCCCC1	-2.0%	x	-0.5%	-3.0%	x	-1.1%
COc1ccc(NS(=O)(=O)c2ccc(-n3cccn3)cc2)cc1OC	x	x	-7.8%	x	x	x
C=C1SC(=Nc2ccccc2Cl)N(C(=O)c2sc3ccccc3c2Cl)C12CCCCC2	10.1%	x	21.3µM*	5.9%	x	22.8%
COc1cc2[nH]c(=O)n3nc(-c4ccccc4)nc3c2cc1OC	-8.2%	-0.8%	-12.6%	-5.0%	-0.8%	-1.8%
CCCC(=O)Nc1ccc2nn(-c3ccc(CC)cc3)nc2c1	x	x	u	x	13.8%	x
N#CCC(=O)N/N=C\c1cccc(OC/C=C/c2ccccc2)c1	0.562µM*	x	13.5µM*	u	x	u
CCCOc1ccc(/C=N/O)cc1	10.7%	4.0%	u	-1.5%	-2.0%	17.6%
COc1ccc2c(c1)OC(=O)CC2c1ccccc1C (stereo not drawn)	x	0.9%[39.9 µM]	x	x	x	x
CC(=O)c1ccc(N2CCN(c3ncnc4c3c(-c3ccccc3)cn4-c3cccc(C)c3)CC2)cc1	x	x	-4.2%	x	x	x
COc1ccc(OCC(=O)Nc2ccc(C(=O)Nc3ccccc3C(=O)O)cc2)cc1	20.8%	x	u	4.1%	x	18.1%
CN(C)c1ccc(/C=C/C(=O)c2cccnc2)cc1	-2.8%	x	3.01µM*	-0.1%	x	-1.1%
Fc1ccc(Nc2ncnc3c2nc2n3CCCCC2)c(F)c1	x	x	21.3µM*	x	x	x
c1ccc(-c2nc(-c3ccncc3)no2)cc1	x	-28.8%	12µM*	x	u	x
CCOC(=O)N1CCc2c(sc(NCc3cccs3)c2C(=O)Nc2ccc(OC)cc2OC)C1	x	x	13.5µM*	x	x	x
O=C(COC(=O)c1ccccc1)NC1CCCC1	-3.2%	x	16.9µM*	9.1%	x	-8.0%[1.84 µM]
CCOC(=O)c1cnc2ccc(Cl)cc2c1Nc1ccc(OCC)cc1	x	x	-8.9%	x	-3.3%	x
SMILES	NPC1 promoter act	KinaseGlo FLuc	FLuc counter	ELG1 genotox	SMN2 splice enh	Rab9 prom act
CCCC(=O)c1cc2c(cc1NC(=O)c1cccs1)OCCO2	-0.8%	-3.4%	-6.6%	1.8%	-3.0%	14.4%
O=C(c1cc(-c2cccs2)on1)N1CCCc2ccccc21	13.8%	-1.3%	16.9µM*	u	21.5%	22.5%
COc1ccc(OC)c(NC(=O)CSCC(=O)O)c1	-1.2%	2.7%	0.3%	2.8%	18.9%	3.6%
CCOc1ccc(CCNC(=O)c2cccc(-n3c(C)nc4cccnc43)c2)cc1	x	x	-11.7%	x	x	x
Cc1ccn2c(NC(=O)c3ccccc3)c(-c3cccs3)nc2c1	-1.2%	-0.6%	-16.3%	-0.2%	0.5%	3.3%
C/C(=N\NC(=O)c1cc(O)ccc1O)c1cccc(NC(=O)c2ccc(Cl)cc2)c1	u	x	1.07µM*	2.7%	x	13.9%
Cc1cccc(NC(=O)CCS(=O)(=O)c2ccc3c(c2)n(C)c(=O)c(=O)n3C)c1C	x	x	0.7%	x	10.1%	x
CN(C)/C=C1\C(=O)N(c2ccc(Cl)cc2)CS1(=O)=O	3.16µM*	-9.1%	16.9µM*	u	29.1%	u
Nn1c(SCc2ccccc2)nnc1-c1ccco1	0.1%	-2.4%	-12.7%	u	26.7%	-5.2%
CCN(CC)S(=O)(=O)c1cccc(C(=O)Nc2ccccc2C(=O)Nc2ccc(OC)cc2)c1	x	x	8.49µM*	x	x	x
Cc1cccc(N/N=C/c2ccncc2)c1	u	x	15.1µM*	u	x	u
O=c1c(NCc2ccccc2Cl)nccn1-c1ccccc1	x	x	-7.3%	x	x	x
C/C(=N/NC(=O)c1ccc(Br)o1)c1cccc(NC(=O)c2ccc(F)cc2)c1	-2.5%	x	10.7µM*	-8.9%	x	3.4%
Cc1cccc(N/N=C/c2ccccc2O)c1	u	-1.7%	6.01µM*	u	11.2µM*	3.98µM*
CCOc1ccccc1NC(=O)Cn1ccn(Cc2ccc(C)cc2)c(=O)c1=O	x	x	2.2%	x	x	x
COc1cccc(/C=N/NC(=O)CCc2ccccc2)c1	0.6%	-1.0%	10.7µM*	3.2%	-3.8%	1.3%
COc1ccc(C(=O)Nc2ccc(N3CCCC3)cc2)cc1	26.2%	-5.0%	7.57µM*	u	8.3%	u
O=C(Nc1cc(NC(=O)c2ccccc2Cl)ccc1Cl)c1ccccc1	x	x	12µM*	x	23.7%	x
Cn1c(SCc2ccc(C(=O)Nc3nccs3)cc2)nnc1-c1ccccc1	18.0%	-4.4%	15.1µM*	-2.3%	-1.4%	9.6%
CCc1ccc(N2CCn3c2nc2c3c(=O)n(Cc3cccc(C)c3)c(=O)n2C)cc1	x	x	1.2%	x	x	x
Cc1ccc(/C=C/C(=O)c2ccccc2O)cc1	18.0%	x	1.2µM*	u	x	19.6%
CCNC(=O)c1c(NC(=O)Cc2coc3cc(C)ccc23)sc2c1CCCC2	x	x	-0.3%	x	-8.4%	x
CC(C)(C)c1nc2sc3c(c2c(=O)o1)CCCC3	1.2%	-4.6%	-7.4%	3.4%	2.5%	2.2%
Cc1cccc(C(=O)O/N=C(\N)c2cccc([N+](=O)[O-])c2)c1	u	-5.3%	1.35µM*	u	15.9%	17.7%

Compound activity (PubChem BioAssay)
